For experiment [1], the target named is Tyrosine-protein kinase SYK (Homo sapiens) (UniProt P43405). Conditions: at 1 µM.
In experiment [2] the target is T1, Tyrosine-protein kinase Tec (Homo sapiens) (UniProt P42680).
T1 sequence (whole entry): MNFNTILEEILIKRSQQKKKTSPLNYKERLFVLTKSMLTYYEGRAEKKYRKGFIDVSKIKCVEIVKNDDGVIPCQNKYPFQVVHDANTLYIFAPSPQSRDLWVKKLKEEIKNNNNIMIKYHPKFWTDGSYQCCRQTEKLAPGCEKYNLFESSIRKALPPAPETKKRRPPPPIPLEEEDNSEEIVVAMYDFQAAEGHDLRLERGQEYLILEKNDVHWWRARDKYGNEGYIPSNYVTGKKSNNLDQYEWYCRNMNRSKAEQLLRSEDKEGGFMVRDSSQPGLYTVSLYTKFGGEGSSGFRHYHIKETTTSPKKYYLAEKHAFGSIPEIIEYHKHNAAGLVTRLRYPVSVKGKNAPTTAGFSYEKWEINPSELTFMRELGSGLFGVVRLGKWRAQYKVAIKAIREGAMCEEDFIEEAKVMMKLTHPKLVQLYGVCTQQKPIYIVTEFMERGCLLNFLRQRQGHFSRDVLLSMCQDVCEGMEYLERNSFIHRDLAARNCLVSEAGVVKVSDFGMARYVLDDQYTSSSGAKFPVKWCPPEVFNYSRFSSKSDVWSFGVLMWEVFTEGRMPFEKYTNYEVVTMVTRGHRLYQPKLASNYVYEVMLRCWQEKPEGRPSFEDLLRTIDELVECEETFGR
To be noted: at 0.1 µM.

Experiment [3] has as its target T1, Tyrosine-protein kinase Tec (Homo sapiens). Conditions: at 1 µM.
In experiment [4] the target is Angiopoietin-1 receptor (Homo sapiens) (UniProt Q02763). To be noted: at 0.1 µM.
The target is the same in experiment [5]. Conditions: at 1 µM.
Experiment [6] concerns the target T2, Non-receptor tyrosine-protein kinase TNK1 (Homo sapiens) (UniProt Q13470).
T2 sequence (whole entry): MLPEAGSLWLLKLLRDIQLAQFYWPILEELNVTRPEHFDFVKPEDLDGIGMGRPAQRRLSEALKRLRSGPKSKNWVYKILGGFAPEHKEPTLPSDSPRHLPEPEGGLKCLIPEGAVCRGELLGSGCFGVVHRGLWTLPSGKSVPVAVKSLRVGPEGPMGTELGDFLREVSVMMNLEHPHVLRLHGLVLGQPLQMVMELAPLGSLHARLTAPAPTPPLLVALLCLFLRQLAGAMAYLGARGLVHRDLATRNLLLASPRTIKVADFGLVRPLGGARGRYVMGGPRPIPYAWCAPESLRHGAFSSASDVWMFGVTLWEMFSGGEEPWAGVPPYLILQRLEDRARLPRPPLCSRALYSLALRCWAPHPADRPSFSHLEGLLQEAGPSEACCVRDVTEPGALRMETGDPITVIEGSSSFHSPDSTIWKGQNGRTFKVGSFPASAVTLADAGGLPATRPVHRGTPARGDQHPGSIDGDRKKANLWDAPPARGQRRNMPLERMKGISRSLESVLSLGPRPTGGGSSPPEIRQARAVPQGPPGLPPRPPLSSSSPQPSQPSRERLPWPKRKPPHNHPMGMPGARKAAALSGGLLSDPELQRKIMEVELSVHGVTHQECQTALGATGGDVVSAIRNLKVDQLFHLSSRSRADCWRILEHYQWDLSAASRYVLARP
Conditions: at 0.1 µM.

Experiment [7] has as its target T2, Non-receptor tyrosine-protein kinase TNK1 (Homo sapiens). Conditions: at 1 µM.
Experiment [8] has as its target Activated CDC42 kinase 1 (Homo sapiens) (UniProt Q07912). To be noted: at 0.1 µM.
Experiment [9] shares this target. Conditions: at 1 µM.
Experiment [10] addresses High affinity nerve growth factor receptor (Homo sapiens) (UniProt P04629). To be noted: at 0.1 µM.
The target is the same in experiment [11]. Conditions: at 1 µM.
Experiment [12] concerns the target BDNF/NT-3 growth factors receptor (Homo sapiens) (UniProt Q16620). Conditions: at 0.1 µM.
Experiment [13] shares this target. To be noted: at 1 µM.
Experiment [14] has as its target NT-3 growth factor receptor (Homo sapiens) (UniProt Q16288). Conditions: at 0.1 µM.
The target is the same in experiment [15]. Conditions: at 1 µM.
Experiment [16] deals with T3, Tyrosine-protein kinase TXK (Homo sapiens) (UniProt P42681).
T3 sequence (whole entry): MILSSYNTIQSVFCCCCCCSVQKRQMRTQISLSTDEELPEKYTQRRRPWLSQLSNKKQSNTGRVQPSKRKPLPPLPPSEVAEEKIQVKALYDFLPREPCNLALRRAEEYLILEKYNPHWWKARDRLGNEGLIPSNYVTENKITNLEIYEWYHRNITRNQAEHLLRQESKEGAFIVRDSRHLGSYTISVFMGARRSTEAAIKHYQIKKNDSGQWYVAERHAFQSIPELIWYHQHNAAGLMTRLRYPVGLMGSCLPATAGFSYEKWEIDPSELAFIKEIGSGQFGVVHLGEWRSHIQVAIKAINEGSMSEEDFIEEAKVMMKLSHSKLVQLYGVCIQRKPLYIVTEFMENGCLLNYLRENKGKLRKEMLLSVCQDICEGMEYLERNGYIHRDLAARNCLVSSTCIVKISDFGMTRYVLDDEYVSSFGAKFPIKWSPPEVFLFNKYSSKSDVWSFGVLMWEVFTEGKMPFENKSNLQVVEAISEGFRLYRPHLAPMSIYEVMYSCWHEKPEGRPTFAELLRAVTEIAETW
To be noted: at 0.1 µM.

The target of experiment [17] is T3, Tyrosine-protein kinase TXK (Homo sapiens). To be noted: at 1 µM.
For experiment [18], the target named is Non-receptor tyrosine-protein kinase TYK2 (Homo sapiens) (UniProt P29597). To be noted: at 0.1 µM.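 Further: each value is a mean of the inhibition readings.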
Experiment [19] addresses T4, Dual specificity protein kinase TTK (Homo sapiens) (UniProt P33981).
T4 sequence (whole entry): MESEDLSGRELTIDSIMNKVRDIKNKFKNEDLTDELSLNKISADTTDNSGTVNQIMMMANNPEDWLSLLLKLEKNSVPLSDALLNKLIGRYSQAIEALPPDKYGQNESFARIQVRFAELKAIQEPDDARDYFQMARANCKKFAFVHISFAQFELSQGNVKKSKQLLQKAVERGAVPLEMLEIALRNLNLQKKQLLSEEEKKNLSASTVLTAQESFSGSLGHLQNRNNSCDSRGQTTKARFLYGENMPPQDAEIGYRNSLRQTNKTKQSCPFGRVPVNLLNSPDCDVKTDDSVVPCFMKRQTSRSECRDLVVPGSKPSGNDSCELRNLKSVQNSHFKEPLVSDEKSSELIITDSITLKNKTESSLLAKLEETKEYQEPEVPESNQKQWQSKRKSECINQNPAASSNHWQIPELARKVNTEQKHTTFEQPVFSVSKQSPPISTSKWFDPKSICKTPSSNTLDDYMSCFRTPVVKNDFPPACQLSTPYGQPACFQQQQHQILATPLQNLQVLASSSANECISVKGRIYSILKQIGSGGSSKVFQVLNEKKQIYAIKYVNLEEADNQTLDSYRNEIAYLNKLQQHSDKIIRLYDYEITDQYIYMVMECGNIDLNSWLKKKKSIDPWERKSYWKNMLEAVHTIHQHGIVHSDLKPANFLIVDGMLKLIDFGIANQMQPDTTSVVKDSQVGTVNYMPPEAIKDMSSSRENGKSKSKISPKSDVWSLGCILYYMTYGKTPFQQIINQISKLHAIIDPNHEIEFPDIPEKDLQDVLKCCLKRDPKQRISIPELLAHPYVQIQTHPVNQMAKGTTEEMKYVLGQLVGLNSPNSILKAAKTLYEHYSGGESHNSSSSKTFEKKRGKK
Conditions: at 1 µM.

Experiment [20] addresses T5, Aurora kinase A (Homo sapiens) (UniProt O14965).
T5 sequence (whole entry): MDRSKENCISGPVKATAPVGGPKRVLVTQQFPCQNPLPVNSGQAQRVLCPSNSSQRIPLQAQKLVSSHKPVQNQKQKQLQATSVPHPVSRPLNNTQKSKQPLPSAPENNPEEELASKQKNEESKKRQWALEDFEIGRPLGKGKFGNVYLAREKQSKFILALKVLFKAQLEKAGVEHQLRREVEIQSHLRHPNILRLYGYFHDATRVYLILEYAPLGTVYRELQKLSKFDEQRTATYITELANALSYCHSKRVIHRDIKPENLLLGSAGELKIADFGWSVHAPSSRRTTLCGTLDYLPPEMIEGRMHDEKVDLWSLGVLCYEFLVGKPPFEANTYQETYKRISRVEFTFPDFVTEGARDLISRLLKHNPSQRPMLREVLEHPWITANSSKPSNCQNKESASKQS
To be noted: at 0.1 µM.

Chain of BDNF/NT-3 growth factors receptor (Homo sapiens) (Q16620 32-822 limits assumed): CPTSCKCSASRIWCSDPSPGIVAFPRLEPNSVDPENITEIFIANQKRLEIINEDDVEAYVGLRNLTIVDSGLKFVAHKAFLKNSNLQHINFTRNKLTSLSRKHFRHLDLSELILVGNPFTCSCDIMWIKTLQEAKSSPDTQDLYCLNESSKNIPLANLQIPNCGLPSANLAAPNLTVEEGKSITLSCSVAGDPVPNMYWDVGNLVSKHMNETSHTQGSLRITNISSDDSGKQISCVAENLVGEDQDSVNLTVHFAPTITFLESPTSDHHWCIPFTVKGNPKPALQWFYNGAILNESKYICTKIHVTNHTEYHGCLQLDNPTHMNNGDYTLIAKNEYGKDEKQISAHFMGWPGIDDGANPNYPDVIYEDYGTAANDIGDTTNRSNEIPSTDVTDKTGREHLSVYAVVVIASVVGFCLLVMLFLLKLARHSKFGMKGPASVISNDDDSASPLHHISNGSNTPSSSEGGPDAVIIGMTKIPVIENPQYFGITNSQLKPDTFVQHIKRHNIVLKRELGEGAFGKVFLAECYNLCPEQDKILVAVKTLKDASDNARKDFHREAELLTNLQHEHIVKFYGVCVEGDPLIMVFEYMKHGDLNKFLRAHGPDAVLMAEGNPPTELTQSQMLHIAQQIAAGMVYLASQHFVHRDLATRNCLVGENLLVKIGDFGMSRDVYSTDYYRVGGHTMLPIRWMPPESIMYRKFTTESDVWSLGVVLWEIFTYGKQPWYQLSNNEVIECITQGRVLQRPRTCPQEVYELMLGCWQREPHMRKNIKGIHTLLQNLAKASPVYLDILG
Chain of Non-receptor tyrosine-protein kinase TYK2 (Homo sapiens) (P29597 whole entry): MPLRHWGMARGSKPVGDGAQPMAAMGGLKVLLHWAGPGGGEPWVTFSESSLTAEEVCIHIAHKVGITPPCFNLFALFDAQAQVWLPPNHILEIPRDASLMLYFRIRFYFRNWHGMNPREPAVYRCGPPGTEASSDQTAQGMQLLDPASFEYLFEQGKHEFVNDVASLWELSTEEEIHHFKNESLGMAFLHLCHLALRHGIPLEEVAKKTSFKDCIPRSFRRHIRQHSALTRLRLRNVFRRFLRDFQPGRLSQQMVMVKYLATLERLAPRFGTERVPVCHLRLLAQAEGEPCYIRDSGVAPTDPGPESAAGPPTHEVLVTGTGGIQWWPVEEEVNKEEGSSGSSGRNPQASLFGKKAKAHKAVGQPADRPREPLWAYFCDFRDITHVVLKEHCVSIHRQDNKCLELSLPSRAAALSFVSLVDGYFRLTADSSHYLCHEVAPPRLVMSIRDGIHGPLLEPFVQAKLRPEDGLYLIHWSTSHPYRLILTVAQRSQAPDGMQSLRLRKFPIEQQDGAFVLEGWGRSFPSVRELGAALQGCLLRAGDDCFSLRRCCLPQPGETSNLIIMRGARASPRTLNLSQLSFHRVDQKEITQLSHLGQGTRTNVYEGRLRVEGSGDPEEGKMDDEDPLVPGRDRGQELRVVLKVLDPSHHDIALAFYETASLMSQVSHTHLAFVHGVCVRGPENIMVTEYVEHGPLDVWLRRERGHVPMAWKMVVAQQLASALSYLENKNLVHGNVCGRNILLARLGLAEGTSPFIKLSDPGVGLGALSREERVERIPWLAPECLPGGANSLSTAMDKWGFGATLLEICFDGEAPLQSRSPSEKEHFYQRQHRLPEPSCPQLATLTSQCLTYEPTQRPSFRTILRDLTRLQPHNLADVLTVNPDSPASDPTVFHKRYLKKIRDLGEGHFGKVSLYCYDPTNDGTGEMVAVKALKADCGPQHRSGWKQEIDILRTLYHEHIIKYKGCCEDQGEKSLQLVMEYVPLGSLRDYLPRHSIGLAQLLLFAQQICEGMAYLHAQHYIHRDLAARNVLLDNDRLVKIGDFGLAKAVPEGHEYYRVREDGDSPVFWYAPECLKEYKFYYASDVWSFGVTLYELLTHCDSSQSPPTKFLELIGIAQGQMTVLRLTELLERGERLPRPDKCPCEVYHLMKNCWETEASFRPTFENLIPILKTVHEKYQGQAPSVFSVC
Chain of High affinity nerve growth factor receptor (Homo sapiens) (P04629 33-796 limits assumed): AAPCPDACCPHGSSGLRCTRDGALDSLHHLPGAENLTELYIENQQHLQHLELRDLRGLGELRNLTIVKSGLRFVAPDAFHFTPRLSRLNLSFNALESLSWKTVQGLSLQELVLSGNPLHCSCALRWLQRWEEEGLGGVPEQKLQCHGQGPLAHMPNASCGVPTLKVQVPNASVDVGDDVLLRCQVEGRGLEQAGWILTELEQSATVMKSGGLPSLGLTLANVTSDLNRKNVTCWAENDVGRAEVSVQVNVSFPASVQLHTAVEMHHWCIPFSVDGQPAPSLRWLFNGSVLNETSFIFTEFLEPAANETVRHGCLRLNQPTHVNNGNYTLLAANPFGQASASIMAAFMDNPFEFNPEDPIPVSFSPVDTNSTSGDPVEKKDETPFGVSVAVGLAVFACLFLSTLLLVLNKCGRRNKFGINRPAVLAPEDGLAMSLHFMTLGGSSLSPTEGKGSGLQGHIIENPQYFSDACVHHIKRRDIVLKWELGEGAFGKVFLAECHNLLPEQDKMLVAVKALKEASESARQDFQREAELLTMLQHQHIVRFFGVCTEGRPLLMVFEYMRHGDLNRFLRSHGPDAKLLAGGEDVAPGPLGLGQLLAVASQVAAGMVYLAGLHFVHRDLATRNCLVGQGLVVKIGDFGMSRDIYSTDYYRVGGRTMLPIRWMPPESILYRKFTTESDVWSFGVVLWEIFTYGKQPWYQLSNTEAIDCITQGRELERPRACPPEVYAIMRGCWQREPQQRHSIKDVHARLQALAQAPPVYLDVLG
Chain of Activated CDC42 kinase 1 (Homo sapiens) (Q07912 whole entry, looked up): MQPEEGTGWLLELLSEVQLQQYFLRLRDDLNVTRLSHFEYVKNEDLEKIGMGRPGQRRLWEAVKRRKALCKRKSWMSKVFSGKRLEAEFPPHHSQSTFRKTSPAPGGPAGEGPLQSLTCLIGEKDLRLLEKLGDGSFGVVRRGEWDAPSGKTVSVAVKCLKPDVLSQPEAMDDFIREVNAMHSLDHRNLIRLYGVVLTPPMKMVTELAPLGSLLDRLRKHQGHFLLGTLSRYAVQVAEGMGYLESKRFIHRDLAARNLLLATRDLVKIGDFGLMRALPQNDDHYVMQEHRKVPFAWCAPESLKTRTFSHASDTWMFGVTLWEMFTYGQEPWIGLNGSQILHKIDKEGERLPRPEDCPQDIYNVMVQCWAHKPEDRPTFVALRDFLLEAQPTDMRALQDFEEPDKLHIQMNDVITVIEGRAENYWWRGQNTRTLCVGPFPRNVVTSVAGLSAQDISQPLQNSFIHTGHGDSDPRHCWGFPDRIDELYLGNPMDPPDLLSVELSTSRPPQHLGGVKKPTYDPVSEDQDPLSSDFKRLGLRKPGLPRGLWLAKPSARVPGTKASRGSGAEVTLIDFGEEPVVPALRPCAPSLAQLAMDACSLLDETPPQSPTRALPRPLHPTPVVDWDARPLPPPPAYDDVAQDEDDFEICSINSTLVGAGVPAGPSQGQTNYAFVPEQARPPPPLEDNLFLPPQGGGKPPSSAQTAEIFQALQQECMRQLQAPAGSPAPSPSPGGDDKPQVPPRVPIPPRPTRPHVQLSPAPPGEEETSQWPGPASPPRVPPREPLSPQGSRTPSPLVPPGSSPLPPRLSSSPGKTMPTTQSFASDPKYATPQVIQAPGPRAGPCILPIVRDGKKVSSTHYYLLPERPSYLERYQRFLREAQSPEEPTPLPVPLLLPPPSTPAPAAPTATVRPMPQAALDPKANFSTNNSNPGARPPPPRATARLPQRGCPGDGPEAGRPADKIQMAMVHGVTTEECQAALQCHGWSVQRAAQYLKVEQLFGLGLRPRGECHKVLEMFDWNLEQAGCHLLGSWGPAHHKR
Chain of Angiopoietin-1 receptor (Homo sapiens) (Q02763 whole entry): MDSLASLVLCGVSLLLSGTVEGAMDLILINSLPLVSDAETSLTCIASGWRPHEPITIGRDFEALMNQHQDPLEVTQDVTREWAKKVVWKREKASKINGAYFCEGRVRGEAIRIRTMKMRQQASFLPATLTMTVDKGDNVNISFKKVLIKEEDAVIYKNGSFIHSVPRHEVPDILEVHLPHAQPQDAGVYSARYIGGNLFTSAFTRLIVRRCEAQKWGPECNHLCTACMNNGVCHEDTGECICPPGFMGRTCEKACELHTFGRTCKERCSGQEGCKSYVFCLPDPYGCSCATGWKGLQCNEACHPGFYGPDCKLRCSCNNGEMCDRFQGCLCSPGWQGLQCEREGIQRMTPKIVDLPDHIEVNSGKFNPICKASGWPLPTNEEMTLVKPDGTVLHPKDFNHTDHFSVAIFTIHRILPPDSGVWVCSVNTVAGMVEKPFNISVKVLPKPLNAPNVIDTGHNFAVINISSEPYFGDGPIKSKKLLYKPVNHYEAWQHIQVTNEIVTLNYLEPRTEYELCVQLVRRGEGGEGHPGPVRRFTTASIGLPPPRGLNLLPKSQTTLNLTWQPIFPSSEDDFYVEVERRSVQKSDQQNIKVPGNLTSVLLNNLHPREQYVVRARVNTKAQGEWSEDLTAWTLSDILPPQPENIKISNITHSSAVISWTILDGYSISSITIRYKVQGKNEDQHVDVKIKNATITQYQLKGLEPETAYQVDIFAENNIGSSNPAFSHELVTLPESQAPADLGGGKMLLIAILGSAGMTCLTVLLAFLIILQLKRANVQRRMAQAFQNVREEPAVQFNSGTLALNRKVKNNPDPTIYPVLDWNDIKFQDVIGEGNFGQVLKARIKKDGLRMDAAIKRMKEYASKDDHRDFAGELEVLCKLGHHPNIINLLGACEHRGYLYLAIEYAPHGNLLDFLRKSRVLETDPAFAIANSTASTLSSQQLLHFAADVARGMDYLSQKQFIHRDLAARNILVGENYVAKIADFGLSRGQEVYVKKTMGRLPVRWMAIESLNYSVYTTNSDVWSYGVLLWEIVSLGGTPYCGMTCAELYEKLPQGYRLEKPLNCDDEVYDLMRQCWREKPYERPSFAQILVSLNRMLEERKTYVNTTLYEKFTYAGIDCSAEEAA

With `N#Cc1c(NC(=O)c2cccc3ccccc23)sc2c1CCCC2`, the inhibition in experiment [1] is 2.16%; in experiment [2], 2.31%; in [3] it was 3.43%; in [4], 2.34%; in experiment [5] it was 6.02%; in experiment [6] it was 1.31%. In addition, the inhibition in [7] is -2.02%; in [8], 0.12%; in [9], 0.56%; in [10], 3.35%; in experiment [11], 1.26%; in experiment [12], 2.03%. Moreover, the inhibition was 2.36% in experiment [13]; 2.33% in experiment [14]; 2.63% in [15]; 2.34% in experiment [16]; 4.42% in experiment [17]; -0.41% in experiment [18]. The inhibition in [19] was found to be 0.69%; in experiment [20], 2.42%.

Turning to `CCN1CCC(CC(=O)Nc2n[nH]c3nc(-c4cccs4)c(Br)cc23)CC1`, the inhibition was 0.14% in [1]; -2% in experiment [2]; -2.77% in experiment [3]; 9.68% in [4]; 11.1% in experiment [5]; -7.55% in experiment [6]. The inhibition was 4.72% in experiment [7]; -0.98% in experiment [8]; -0.2% in experiment [9]; -0.5% in experiment [10]; 0.88% in [11]; -0.35% in experiment [12]. The inhibition is -1.99% in experiment [13]; -0.62% in [14]; 0.26% in experiment [15]; -1.07% in [16]; -3.55% in experiment [17]; -2.72% in [18]. Besides, the inhibition in experiment [19] was -0.41%; in experiment [20], -2.72%.

For the compound `CC(=O)Nc1cccc(C#Cc2cncnc2Nc2ccc(OCc3cccc(F)c3)c(Cl)c2)n1`, the inhibition in [1] is -0.2%; in [2] it was -0.56%; in [3] it was 0.51%; in experiment [4], -1.08%; in experiment [5], 2.93%; in experiment [6], -0.47%. Moreover, the inhibition in experiment [7] is 13.1%; in [8] it was -0.48%; in experiment [9], 2.35%; in experiment [10], -4.25%; in experiment [11], -2.48%; in experiment [12], -1.79%. For the same compound, the inhibition in experiment [13] was 0.05%; in [14], -0.41%; in [15], 4.04%; in experiment [16] it was 0.96%; in experiment [17], 0.46%; in [18] it was 4.58%. Further, the inhibition was 10.8% in [19] and -0.41% in experiment [20].

Regarding `COc1cc2ncn(-c3cc(OCc4ccccc4Cl)c(C(N)=O)s3)c2cc1OC`, the inhibition is 1.86% in experiment [1]; 1.67% in experiment [2]; 7.65% in experiment [3]; 3.11% in [4]; 26.9% in [5]; 16.9% in experiment [6]. Moreover, the inhibition came to 63.2% in experiment [7]; 0.35% in [8]; 7.05% in experiment [9]; 0.53% in experiment [10]; 2.92% in experiment [11]; 2.11% in experiment [12]. Moreover, the inhibition in experiment [13] came to 13.7%; in experiment [14], 3.13%; in experiment [15], 20.4%; in [16], 2.99%; in experiment [17], 13.2%; in [18] it was 2.29%. The inhibition is 0.54% in experiment [19] and 1.9% in experiment [20].
